Source: ChEMBL document CHEMBL3988442, “University of Dundee, Small-Polar-MMV Screening Library” (2021)
The campaign covered roughly 48,000 compounds. About 13,000 (27%) showed an effect of 50% or more. This is one part of the list.

test system: Wolbachia pipientis; experiment: Anti-Wolbachia Cell-Based Screen; format: functional; parameters: scale not given: in the data most compounds retested in dose-response had high values; conditions: 5 µM

SMILES | Percent Effect
Cn1nccc1CNC(=O)NC1CCN(c2ncccc2Cl)C1 (configuration not stated) | -9.354%
CO[C@@H]1CCN(S(=O)(=O)c2cn(C)cn2)[C@H]1Cc1ccncc1.O=C(O)C(F)(F)F | 7.215%
O=C(NCc1ccco1)[C@H]1C[C@H]2OCC[C@H]2N(C(=O)c2ccnnc2)C1 | 110.4%
COCCNC(=O)[C@H]1C[C@@H]2CCN(Cc3nccs3)C[C@H]2O1.O=C(O)C(F)(F)F | 2.995%
CN(C)S(=O)(=O)c1ccc(CN2CCCC2c2ccccc2)o1 (configuration not stated) | 8.974%
CC(C)CN1CCNC(=O)C12CCN(S(=O)(=O)c1ccc(F)cc1)CC2 | -14.33%
Cc1cc(N(C)C)nc(C2COCCN2Cc2nccn2C)n1 (configuration not stated) | 106.8%
CN(C)C(=O)c1ccc2c(c1)N(C)C(CC(=O)NC(CO)CO)CO2 (configuration not stated) | 0.9161%
c1cc(C2CCCN2Cc2nnnn2C2CC2)cs1 (configuration not stated) | -19.47%
CCc1nc(CN2CCN(C(=O)c3cnccn3)CC2)cs1 | -1.168%
CCOC(=O)C1(Cc2cccc(OC)c2)CCN(Cc2ncc[nH]2)CC1 | -0.1816%
Cn1cccc1-c1cc(C(=O)NCCc2nnc(N)s2)[nH]n1 | -4.601%
Cc1noc(C)c1CN1CC2(CCCCN2c2cncnc2)CC1=O (configuration not stated) | 1.289%
NCC1CN(Cc2cn(CCC(N)=O)c3ccccc23)CCO1 (configuration not stated) | -15.16%
CCOCC1CN(C(=O)Cc2ccsc2)Cc2ccnn2C1.O=C(O)C(F)(F)F (configuration not stated) | 4.742%
CSCCCNC(=O)c1coc(Cn2cnc3ccccc32)n1 | 7.588%
Cc1nc(-c2cc(C(=O)NC(C)(C(=O)O)C(C)C)co2)cs1 (configuration not stated) | 1.094%
C=Cc1ccc(CSc2nc3c(c(=O)[nH]2)CN(CCC)CC3)cc1 | -6.559%
O=C1CN(CCCNS(=O)(=O)c2cccc(C(=O)NC3CC3)c2)CCN1 | -1.221%
Cc1noc(C)c1CNC(C(=O)N1CCOCC1)C(C)C (configuration not stated) | 6.768%
Cn1c(NCC(=O)N2CCCCC2)c(C#N)c(=O)n(C)c1=O | -4.549%
c1ccc(-c2nnc3sc(CCN4CCCCCC4)nn23)cc1 | 117.6%
COc1ccc(CNCCC(=O)N2CCc3sccc3C2)cc1O | -10.83%

SMILES | Percent Effect
CN1CCC(c2nc3ccc(-c4cccc(F)c4)cn3n2)CC1.O=C(O)C(F)(F)F | 117.6%
Cc1nc(CC(=O)N2CCC[C@H]2c2nc(C(C)C)no2)cs1 | -12.82%
CC(C)Cc1cc(NC(=O)c2cc(Cl)c[nH]2)n(C)n1 | 97.83%
NC(=O)N1CCCN(C2CCc3ccc(F)cc32)CC1 (configuration not stated) | -19.72%
CN1CCN2CCN(C(=O)c3cc4ncc(CCO)cn4n3)CC2C1 (configuration not stated) | -4.032%
O=C(NCc1cccnc1-n1cccn1)C1CC(=O)N(CC2CC2)C1 (configuration not stated) | -9.395%
CC(C)c1nn(C)c(N(C)C)c1CNCc1ccccc1CN(C)C | -8.36%
CCN1CCCC1CN(CCN(C)C)S(=O)(=O)c1ccc(C#N)cc1 (configuration not stated) | 2.143%
O=C(c1cnc(NCCC2CCCO2)c(Cl)c1)N1CCCCC1 (configuration not stated) | -6.452%
CCOC(=O)N1CCN(C(=O)C2CC(=O)N(c3ccccc3Br)C2)CC1 (configuration not stated) | 18.95%
COc1cccc2c1N(CC(=O)Nc1ccc(Cl)cn1)CCC2 | 8.099%
CCn1nc(CC(C)C)cc1C(=O)NCCn1cccc1 | -13.46%
NS(=O)(=O)CCN1CCOC(c2ccc(Cl)cc2)C1 (configuration not stated) | -9.973%
Cn1cc(CNCC2(N3CCCCC3)Cc3ccccc3C2)cn1 | -0.5934%
Cc1ccc(N2CC[C@]3(O)CCN(CCN4CCCC4=O)C[C@@H]3C2)nn1 | -23.37%
CCCNC(=O)CCC(=O)Nc1ccc(-n2cncn2)c(F)c1 | -8.923%
CN1CCC(c2cnc(NCc3nccn3C)cn2)CC1 | 131.5%
CC(C)(C)c1coc([C@@H]2COCCN2Cc2csnn2)n1 | -9.121%
Cc1ccc(-c2ccc(C(=O)NCCC(=O)N(C)C)c(F)c2)cc1 | -15.57%
CCC(CC)c1nnc(NC(=O)NC(C)Cn2cccn2)s1 (configuration not stated) | 102.8%
CCS(=O)(=O)N1C[C@H]2CCC[C@@]2(COc2ccccn2)C1.O=C(O)C(F)(F)F | 18.76%
CC(C)c1nc(C(=O)N(C)c2ccc(Br)cn2)cs1 | -16%
Cn1cccc1-c1cc(C(=O)N2CCCCC2c2ccc(F)cc2)[nH]n1 (configuration not stated) | 6.407%

SMILES | Percent Effect
Cc1cc(C(=O)NCc2ccc(F)cc2)c2c(C3CCNC3)noc2n1 (configuration not stated) | 105.3%
CNS(=O)(=O)CC1CCCN1c1ccc(Cl)cn1 (configuration not stated) | -0.6453%
COc1c(CNCc2nnc3n2CCCCC3)c(C)nn1C.Cl | -7.415%
CC(C)(C)c1ccn(C2(C(=O)O)CCN(c3ccncc3F)CC2)n1 | 0.05232%
CN(CCOc1cccc(CNC(=O)C2CC2)c1)C1CCOCC1 | -18.9%
Cc1nc(CSCCC(=O)NCc2ccc(N(C)C)cc2)cs1 | 100.6%
CSC(C)C(=O)N1CCN(CCO)CC1 (configuration not stated) | -9.9%
O=C(NCc1nnc2ccccn12)N1CCc2sccc2C1 | -3.483%
CCc1nccn1C1CCCN(C(=O)c2cc[nH]n2)C1 (configuration not stated) | 5.506%
CCS(=O)(=O)c1ccc(N2CCC(NC(=O)CCC(C)C)CC2)cc1 | 4.61%
Cc1cc(C(=O)NCCN2CCCC(C)C2)nn1C(C)(C)C (configuration not stated) | 95.43%
CCCc1nc(C(=O)N2CCCn3nc(CCC(=O)O)cc3C2)cs1 | -10.82%
CN(C)C(=O)CN1CCC2(COCc3cnc(-c4ccccc4)nc32)C1 (configuration not stated) | 100.5%
CCOC1CCN(C(=O)NCc2ccc(CN3CCOCC3)cc2)CC1 | -24.74%
O=C(CN1CCCC1Cn1cccn1)NC1CCOCC1 (configuration not stated) | -8.305%
O=C(NCc1ccccn1)[C@]12COC[C@H]1CN(Cc1cccnc1)C2.O=C(O)C(F)(F)F.O=C(O)C(F)(F)F.O=C(O)C(F)(F)F | 99.25%
CCN1CC(C(=O)NCc2ccccc2-n2cccn2)CC1=O (configuration not stated) | 3.983%
COc1cc(CCC(C)O)c(OC)c2c1OCO2 (configuration not stated) | 17.45%
Cc1ccc(CC2COCCN(Cc3ccccc3)C2)nc1 (configuration not stated) | 76.14%
CC(CO)NS(=O)(=O)c1cccc(C(C)C)c1 (configuration not stated) | -1.865%
Cc1ccccc1OC1CCN(C(=O)c2c[nH]c(=O)[nH]c2=O)CC1 | 25.29%
COC(=O)c1cccn1C1CCN(Cc2cccnc2)CC1 | 126.9%
Cn1cc(C(=O)N2CCO[C@@H]3CN(C4CCC4)C[C@@H]3C2)cn1 | 99.44%

SMILES | Percent Effect
F[C@@H]1CN(CC2CC2)C[C@@H]1OCc1nc2ccccc2o1 | -15.91%
N#Cc1ccc(CN2C[C@@H](F)[C@@H](OCc3nc4cnccc4[nH]3)C2)cc1 | -2.578%
O=C(Nc1cnc2n1CCCC2)c1cccc(NC(=O)C2CCCC2)c1 | 10.86%
CCn1cnnc1CNC(=O)NC(c1ccccc1)C1CCCC1 (configuration not stated) | 9.923%
COCC1COCCC12CCN(S(=O)(=O)c1ccccc1)CC2 (configuration not stated) | 111.6%
CN(C)CCNC(=O)c1ccc(OC2CCN(C(=O)CO)CC2)c(Cl)c1 | 12.3%
CCOc1ccc(Cl)cc1C(C(=O)O)N1CCC(CO)CC1 (configuration not stated) | -16.74%
CCN1CCN(C[C@@H]2CN(c3ncccc3Cl)C[C@@H]2CO)CC1 | -1.669%
O=C(O)C(F)(F)F.O=C(O)C(F)(F)F.O=C(O)C(F)(F)F.c1ccc(COC[C@H]2CC[C@H]3[C@H](CCN3Cc3cccnc3)O2)nc1 | -5.696%
COc1cc(C)nc(N2CCN(C(=O)CNC(C)(C)C)CC2)n1 | -7.081%
O=C(N1CCCO1)[C@@]12CCO[C@@H]1CCN(Cc1ccccc1)C2.O=C(O)C(F)(F)F | -18.43%
Cc1ccc(N2CCCC(NCC(=O)NCC3CC3)C2)nn1 (configuration not stated) | 1.938%
CCN(CC)C1CCN(C(=O)c2cc(CC(C)C)nn2CC)C1 (configuration not stated) | 33.04%
Cc1c(Br)cccc1C(=O)NCCC1CCCNC1.Cl (configuration not stated) | 6.591%
COCCN(C)c1cnn(C)c(=O)c1Br | 101.6%
COc1ccc(CNc2n[nH]c(C)n2)cc1 | 96.08%
CC(C)COc1ccccc1C(N)CC(C)C (configuration not stated) | 3.721%
CN(C)S(=O)(=O)N1C[C@H]2CCC[C@@]2(COCc2cccnc2)C1.O=C(O)C(F)(F)F | 15.15%
CC(C)Cn1cnnc1C1CCCN1C(=O)OC(C)(C)C (configuration not stated) | 4.117%
CC(C)c1ccc(CN2CCN(C(=O)c3cc(C4CC4)[nH]n3)CC2)cc1 | 100.6%
CC(=O)N1CC(=O)N(c2cnn(C)c2)CC12CCN(Cc1cccs1)C2.O=C(O)C(F)(F)F (configuration not stated) | 106.8%
CC(C)C(=O)N1CCCC1c1nc(N(C)C)ncc1-c1ccc(Cl)cc1 (configuration not stated) | 126.5%
COC[C@H]1CCC[C@]12CN(C(=O)NCc1ccccc1)CCO2 | 18.34%

SMILES | Percent Effect
O=C(NCC1(O)CCC1)c1c(O)cc(F)cc1F | 120.5%
CN(Cc1cccnc1)CC1CCOc2ccccc2C1 (configuration not stated) | 1.385%
CC(NC(=O)N1CCN(c2ccc(Cl)cc2)CC1)C(=O)N1CCSCC1 (configuration not stated) | -1.833%
Cc1ccc(C(=O)N2C[C@@H]3[C@@H](C2)OCC(=O)N3Cc2cccnc2)o1.O=C(O)C(F)(F)F | -3.343%
Cc1csc(C2CCCCN2C(=O)c2cc(C(C)C)[nH]n2)n1 (configuration not stated) | 109.6%
Cc1ncc(CNC(CCO)C2CCCCC2)s1 (configuration not stated) | -8.339%
Clc1cc(Cl)cc(OCCN2CCC(n3cncn3)CC2)c1 | 103.8%
COCC(=O)Nc1ccnc(OCCN(C)C)c1 | 5.238%
Cc1noc(C(C)N2CCN(CCN3CCCC3=O)CC2)n1 (configuration not stated) | 121%
CCN(Cc1noc(C2CC2)n1)C(=O)c1onc2ccccc12 | 98.35%
CN(Cc1ccccc1-n1cccn1)c1nc(N)nc2c1CCNCC2 | 7.066%
O=C(NCc1ccc(-n2cncn2)nc1)N(CC1CCOC1)C1CC1 (configuration not stated) | 4.835%
COC(=O)c1cccc2nc([C@H]3CCN(Cc4ccccc4)C3)oc12 | -1.952%
CCn1cc(S(=O)(=O)N2CCN(S(=O)(=O)c3ccc(Br)s3)CC2)cn1 | 99.05%
Cc1ccc(N2CCCC(N3CCC(N(C)C)CC3)C2=O)cc1 (configuration not stated) | 3.726%
COCCO[C@H]1CCN(Cc2ccoc2)[C@H]1Cc1cccnc1 | 85.57%
COc1ccc(-c2cccc(-c3ccn(CCN(C)C)n3)c2)nn1 | -17.53%
COc1ncccc1-c1cc(C(N)=O)ccn1 | 12.1%
O=C(C[S+]([O-])Cc1ccc(F)cc1Cl)N1CCc2sccc2C1 (configuration not stated) | -9.716%
O=C(Cc1cccs1)NCC1(O)CCc2ccccc2C1 (configuration not stated) | 1.555%
